Screening data: PubChem, several laboratories
The entries come from a sample that favours hits as a whole.
PostGolgi ctrl – growth inhibition of yeast control strain, primary screen, counter-screen for post-Golgi transport modulator project | hit rate 5% among 98,000 | inhibition, % at 10 µM | efflux-deficient yeast background strain, growth absorbance A615, 16 h
S1P2 ag – S1P2 receptor agonists, primary screen, cell-based. S1P2-expressing cell line, agonist reporter read-out. activation, % at 4.5 µM. hit rate 0.46% among 97,000; in the data active means activation above about 16%;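 further: 0% = vehicle low control and 100% = maximal reference agonist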
S1P2 antag – human S1P2 receptor antagonists, primary screen, cell-based | Sphingosine 1-phosphate receptor 2 (Homo sapiens), O95136 | cell-based S1P2 antagonist assay, inhibition at 5 uM | inhibition, % at 5 µM | hit rate 0.21% among 97,000 | AID 736, 2007; in the data active means inhibition above about 45%;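 further: CRE beta-lactamase reporter cells expressing human S1P2 stimulated with S1P; 0% = agonist at EC80 alone and 100% = agonist plus reference antagonist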
PostGolgi yeast – phenotypic screen on post-Golgi transport, primary screen | AID 739, 2007 | post-Golgi transport phenotypic cell assay | hit rate 0.9% among 98,000 | inhibition, % at 10 µM;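 further: yeast cells grown in 1536-well plates; yeast grown about 18 h at 30C before absorbance read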
GALR2 ag – GALR2 receptor agonists, primary screen, cell-based; Galanin receptor type 2 (Homo sapiens), O43603; hit rate 0.48% among 140,000; GALR2-expressing cells, agonist activation read-out; activation, % (concentration not given with the values); in the data active means activation above about 5%, passing the limit was not always enough;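 further: 0% = vehicle buffer wells and 100% = reference agonist at full effect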
Target sequence (O43603 whole entry, looked up): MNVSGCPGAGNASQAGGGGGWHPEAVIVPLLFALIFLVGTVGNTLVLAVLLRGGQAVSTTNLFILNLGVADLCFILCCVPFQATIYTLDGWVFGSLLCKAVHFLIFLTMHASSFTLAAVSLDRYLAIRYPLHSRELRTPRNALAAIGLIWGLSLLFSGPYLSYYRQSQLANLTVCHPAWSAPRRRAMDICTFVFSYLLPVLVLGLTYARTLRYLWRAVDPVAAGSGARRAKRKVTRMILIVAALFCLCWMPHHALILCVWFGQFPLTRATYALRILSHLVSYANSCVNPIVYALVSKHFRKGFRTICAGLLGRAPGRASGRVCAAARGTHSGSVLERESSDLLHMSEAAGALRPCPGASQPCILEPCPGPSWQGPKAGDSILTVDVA
GALR2 antag – GALR2 antagonists in receptor-expressing cells, primary screen. antagonist mode. Galanin receptor type 2 (Homo sapiens), O43603. inhibition, % at 4 µM. hit rate 0.39% among 140,000; in the data active means inhibition above about 27%;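 further: cells stimulated with galanin 1-16 at roughly its EC80; 0% = agonist challenge control and 100% = basal control without agonist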
Numbers without * were called inactive. Unless noted, no stated cut-off is given here; in the data, active means inhibition above about 30%; inactive means the rest.

Screening S=C(NCc1ccco1)N1CCN(Cc2ccc(Cl)cc2Cl)CC1 returned PostGolgi ctrl 31.8*, S1P2 ag -3.8, S1P2 antag -5.0, PostGolgi yeast 8.0, GALR2 ag -1.9 and GALR2 antag -1.7.
`Cc1ccc(SCc2[nH]nc3c2C2(C(=O)Nc4ccc([N+](=O)[O-])cc42)C(C#N)=C(N)O3)cc1` (configuration not stated) gave PostGolgi ctrl 35.6*, S1P2 ag -2.9, S1P2 antag -6.3, PostGolgi yeast -3.8, GALR2 ag -2.2 and GALR2 antag 0.9.
Screening Cc1cc2n(n1)C(c1sccc1C)Nc1ccccc1-2 (configuration not stated) returned PostGolgi ctrl 8.3, S1P2 ag -2.5, S1P2 antag -26.5, PostGolgi yeast 15.2, GALR2 ag -1.2 and GALR2 antag 9.2.
Cc1ccccc1Cn1nc(C)c(NC(=O)/C=C/c2cnn(C)c2)c1C was read as GALR2 ag -0.7 and GALR2 antag 6.2.
`O=C(Nc1ccc(Cl)c(Cl)c1)N(CCCN1CCOCC1)Cc1cccs1` gave PostGolgi ctrl 30.6*, S1P2 ag -3.6, S1P2 antag 15.7, PostGolgi yeast 14.7, GALR2 ag -1.4 and GALR2 antag 5.7.
`Cc1ccc(C)c(N2CCN(CC(=O)Nc3ccc([N+](=O)[O-])cc3C(=O)Nc3ccccc3F)CC2)c1` gave PostGolgi ctrl 37.6*, S1P2 ag 0.9, S1P2 antag 3.5, PostGolgi yeast -4.6, GALR2 ag -0.3 and GALR2 antag 3.7.
`Cc1ccc(S(=O)(=O)c2c(C)nn(C(C)(C)C)c2OC(=O)c2ccco2)cc1` gave PostGolgi ctrl 15.8, S1P2 ag -6.8, S1P2 antag 23.8, PostGolgi yeast 6.6, GALR2 ag -0.8 and GALR2 antag 1.9.
Cc1cc(C(=O)CSc2nc3ccccc3o2)c(C)n1CC1CCCO1 (configuration not stated) was read as PostGolgi ctrl 8.1, S1P2 ag -3.5, S1P2 antag 13.4, PostGolgi yeast -4.0, GALR2 ag -1.8 and GALR2 antag -14.0.
COc1ccccc1[C@@H]1C(c2cccc(C)c2)=NN(c2ccccc2)[C@H]1C(=O)N1CCOC1=O was read as GALR2 ag 3.8 and GALR2 antag 4.2.
`CCOC(=O)c1coc(CNC(=O)c2c(C)oc3c2CCCC3)c1` gave PostGolgi ctrl 31.9*, S1P2 ag -3.8, S1P2 antag 16.6, PostGolgi yeast 3.7, GALR2 ag -2.0 and GALR2 antag -6.3.
`O=C(c1ccc2c(c1)N(Cc1ccccc1)C(=O)c1ccccc1S2)N1CCCC1` gave PostGolgi ctrl 44.6*, S1P2 ag -6.5, S1P2 antag -6.3, PostGolgi yeast 28.5, GALR2 ag 0.8 and GALR2 antag 1.3.
Screening COc1ccc(-c2cc(C(F)(F)F)nc(SCC(=O)NCc3cccs3)n2)cc1OC returned GALR2 ag 1.5 and GALR2 antag -33.6.
Screening CCCCN(CCCNC(=O)c1c(C)cc(=O)oc1C)c1ccccc1 returned PostGolgi ctrl 32.3*, S1P2 ag -1.5, S1P2 antag 0.7, PostGolgi yeast -6.9, GALR2 ag 0.3 and GALR2 antag -10.1.
COc1ccc2[nH]c(=O)c(C(c3nnnn3C3CCCC3)N3CCN(Cc4ccc5c(c4)OCO5)CC3)cc2c1 (configuration not stated) was read as PostGolgi ctrl 11.4, S1P2 ag -3.4, S1P2 antag -17.8, PostGolgi yeast 1.2, GALR2 ag 0.2 and GALR2 antag -12.2.
Cc1sc(NC(=O)c2ccco2)c(C(c2cccnc2)N2CCC(C)CC2)c1C (configuration not stated) was read as PostGolgi ctrl 41.0*, S1P2 ag -2.8, S1P2 antag -3.3, PostGolgi yeast 86.3*, GALR2 ag -1.7 and GALR2 antag -1.8.
O=C(O)c1ccc(NC2=C(N3CCOCC3)C(=O)c3ccccc3C2=O)cc1 was read as GALR2 ag -0.6 and GALR2 antag 7.8.
Screening Clc1cccc(Cl)c1CO/N=C/c1c(-c2ccccc2)nc2n1CCS2 returned PostGolgi ctrl 30.1*, S1P2 ag -2.2, S1P2 antag -4.0, PostGolgi yeast -2.7, GALR2 ag 1.0 and GALR2 antag -10.8.
`O=C1CN(C(=O)c2cccs2)c2ccccc2N1` gave PostGolgi ctrl 32.7*, S1P2 ag -1.8, S1P2 antag 15.7, PostGolgi yeast -3.6, GALR2 ag -1.9 and GALR2 antag 19.3.
`CCCCN(CC)c1nc(N)c2c(N)nc(OCC)cc2c1C#N` gave PostGolgi ctrl 75.8*, S1P2 ag -2.3, S1P2 antag -16.1, PostGolgi yeast 2.4, GALR2 ag -0.5 and GALR2 antag -5.4.
Screening CCS(=O)(=O)N1CCC(C(=O)NCCN2CCN(Cc3ccccc3)CC2)CC1 returned PostGolgi ctrl 7.8, S1P2 ag -7.6, S1P2 antag -2.0, PostGolgi yeast -3.9, GALR2 ag 6.2* and GALR2 antag -1.0.
CSc1nc(N)nc(-c2cccs2)c1C#N was read as PostGolgi ctrl 19.3, S1P2 ag -2.6, S1P2 antag -22.1, PostGolgi yeast -4.4, GALR2 ag 0.6 and GALR2 antag 3.5.
For Fc1ccc(-c2cc(C(F)(F)F)nc(NCc3cccs3)n2)cc1 the results were GALR2 ag 2.1 and GALR2 antag -2.9.
`CC(C)Sc1nc2c(c(=O)n(C)c(=O)n2C)n1Cc1ccc(Cl)cc1` gave PostGolgi ctrl 76.6*, S1P2 ag -5.4, S1P2 antag 11.8, PostGolgi yeast -4.0, GALR2 ag 1.5 and GALR2 antag -19.6.
For c1coc(CNc2nc(N3CCCCC3)nc3ccccc23)c1 the results were PostGolgi ctrl 8.0, PostGolgi yeast 40.0*, GALR2 ag -0.9 and GALR2 antag 15.0.
Screening Cc1noc(NS(=O)(=O)c2ccc(NC(=O)CSc3ncccn3)cc2)c1C returned PostGolgi ctrl 3.4, S1P2 ag -4.8, S1P2 antag 11.2, PostGolgi yeast 0.8, GALR2 ag -1.2 and GALR2 antag -2.6.
For COC(=O)[C@@]1(Cc2ccc(F)cc2)[C@H]2c3cc(C(=O)N4CCCC4)n(CCc4c[nH]c5ccc(OC)cc45)c3C[C@H]2CN1C(=O)c1ccccc1 the results were GALR2 ag -0.5 and GALR2 antag -10.0.
Cn1c(NCc2ccco2)nc2c1c(=O)n(Cc1ccc(Cl)c(Cl)c1)c(=O)n2C was read as PostGolgi ctrl 49.1*, S1P2 ag -4.5, S1P2 antag 16.2, PostGolgi yeast 14.6, GALR2 ag -1.3 and GALR2 antag -17.5.
C=CCSC(=S)NC1CCS(=O)(=O)C1 (configuration not stated) was read as GALR2 ag -0.9 and GALR2 antag 3.0.
For N#Cc1cc2sc3nc4ccccc4n3c2cc1C#N the results were PostGolgi ctrl -0.1, S1P2 ag -4.9, S1P2 antag -9.8, PostGolgi yeast 29.4, GALR2 ag -1.3 and GALR2 antag -6.7.
COc1ccc(-c2cc(C(=O)N/N=C/c3ccc4c(c3)OCO4)c3ccccc3n2)c(OC)c1 was read as PostGolgi ctrl 71.7*, S1P2 ag -2.3, S1P2 antag -40.8, PostGolgi yeast 37.1*, GALR2 ag -1.9 and GALR2 antag -1.0.
